# In all, about 68,000 sequences were measured (“fluorescence intensity (a.u.)”: median about 9,100, highest 2% from about 16,000 on). The entries come from a sample that favours the highest values as a whole.
# Target: OsWRKY34 (Oryza sativa, UniProt Q0JBA9 1-250)
# Assay: protein-binding microarray (RPBM); PBS, 2% BSA, 51.3 ng/ul salmon testes DNA, 50 uM zinc acetate, 200 nM TF, 25 C, 1 h; high values mean tight binding
# Conditions: protein: recombinant; tags: N-terminal polyhistidine and DsRed monomer fusion (pET32a); label: CyDye5-dUTP incorporated in the synthesized complementary strand; 3' TTTTT single-stranded linker to array surface; dsDNA, one strand shown
# Method in brief: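 For the binding signal, per-feature fluorescence intensity was read in arbitrary units on an Axon 4000B scanner. Before scanning, a 2% BSA-blocked custom Agilent array made double-stranded with Cy5-dUTP was washed after 1 h at 25 °C with 200 nM protein and 50 µM zinc acetate. The proteins were Ni–NTA-purified transcription factors with N-terminal polyhistidine and DsRed fusions, expressed in E. coli BL21-CodonPlus.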
# Chain of OsWRKY34 (Q0JBA9 entry or part of it): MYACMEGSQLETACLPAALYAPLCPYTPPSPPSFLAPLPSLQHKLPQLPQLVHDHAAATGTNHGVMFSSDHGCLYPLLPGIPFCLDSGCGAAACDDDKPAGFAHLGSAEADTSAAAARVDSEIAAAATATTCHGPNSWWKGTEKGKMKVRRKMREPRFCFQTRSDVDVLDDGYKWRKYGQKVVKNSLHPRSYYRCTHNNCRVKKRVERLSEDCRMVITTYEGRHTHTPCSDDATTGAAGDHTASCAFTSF
row,Sequence,binding signal
1,CTCACCATTTCATTTTATTTTTCATTTTTCACCACAAATTCGGAGTCACCTAGTGCAG,9050 fluorescence intensity (a.u.)
2,GGCAATGCTTCACCGTCGCTTGCACCCCTTTCTCATGTGTCGGAGTCACCTAGTGCAG,9790 fluorescence intensity (a.u.)
3,TAATGACTTATCCTGCGGTGAAAAATCTTCATCTTCGTATCGGAGTCACCTAGTGCAG,8160 fluorescence intensity (a.u.)
4,AGCGCTACTCCACATCTGTTTGCTCGTGCTCTCCGGATCTCGGAGTCACCTAGTGCAG,8550 fluorescence intensity (a.u.)
5,AACTTGCGAAAATTTGACTATCAATTAGCTGGGCGATTGACGGAGTCACCTAGTGCAG,32700 fluorescence intensity (a.u.)
6,ACGACAAGAACCACCTCTCTCTCTCTCTCTCACTGTCCACCGGAGTCACCTAGTGCAG,9040 fluorescence intensity (a.u.)
7,GCTACCATCGTCACCGCCTCAACCAAGCTACCCGTGTCTCCGGAGTCACCTAGTGCAG,10400 fluorescence intensity (a.u.)
8,TGCTGTCGTATACTAGAAGCTGATGCTTTTCTTGCTTAGTCGGAGTCACCTAGTGCAG,8940 fluorescence intensity (a.u.)
9,TGATACTTGGCAGGCGTCGTCTCCAAATACCTGACCACTTCGGAGTCACCTAGTGCAG,8290 fluorescence intensity (a.u.)
10,CCCACGCGCCCACTTTGACCGACCCATCGATCGATCACGACGGAGTCACCTAGTGCAG,14300 fluorescence intensity (a.u.)
11,CATCCTCCTTCCGGAACCTTCTAGAAGGTTCTCCTCGTACCGGAGTCACCTAGTGCAG,8530 fluorescence intensity (a.u.)
12,TGATCGAGAGAGGTGTTGTTGGAAGCTTGGTTGGTTGGGGCGGAGTCACCTAGTGCAG,9000 fluorescence intensity (a.u.)
13,TTATTTACAAACGAGTTCCATTTTTTTCTACGGTGATCGGCGGAGTCACCTAGTGCAG,8120 fluorescence intensity (a.u.)
14,CGTTGACTTTTTATCAAATGTTTGACCGTTCGTCTTATTTCGGAGTCACCTAGTGCAG,28900 fluorescence intensity (a.u.)
15,TCAACCATAATCACTAGTGTCACAAACACCTTGAAATTCACGGAGTCACCTAGTGCAG,8120 fluorescence intensity (a.u.)
16,GATTGTAGTTTGTATATGCTGCCCATTTCTGTTGTTCTTTCGGAGTCACCTAGTGCAG,18900 fluorescence intensity (a.u.)
17,TCTTCCCGCCTTTTTTTTCTTTGTTATTTTTCTTTTTTTTCGGAGTCACCTAGTGCAG,18000 fluorescence intensity (a.u.)
18,CTACATGGGTGTTGACTCATTTTATTTATCTTTTTCTCCACGGAGTCACCTAGTGCAG,10300 fluorescence intensity (a.u.)
19,CTCTACTATCGATCTTTTTTCCACGTCGGTCGCGGCTTTTCGGAGTCACCTAGTGCAG,9580 fluorescence intensity (a.u.)
20,CCACCGCCCGCCGTCGTCTCTCTCTCTCTCTCTCTCTCTTCGGAGTCACCTAGTGCAG,9970 fluorescence intensity (a.u.)
21,ACCATTTGTTTGAGCTCCGGAACCTTTTCGCCGTCCTATGCGGAGTCACCTAGTGCAG,8460 fluorescence intensity (a.u.)
22,TGGTGACTGGGTAGGTGGTGGTGGTGGTGCGCGGCGGCGGCGGAGTCACCTAGTGCAG,8620 fluorescence intensity (a.u.)
23,AGTCAACAGGGAGGGTAAAATAAGAAAGCAACAGCAAGAGCGGAGTCACCTAGTGCAG,9730 fluorescence intensity (a.u.)
24,GGGTATATACCGTGACCCTGATCGCCACACCGACCGGATACGGAGTCACCTAGTGCAG,13600 fluorescence intensity (a.u.)
25,GGCCGCGGCGGTGCGACGAAGAGCGGCGTCGGACAAGGGCCGGAGTCACCTAGTGCAG,35900 fluorescence intensity (a.u.)
26,CAATCACATCCGCGCGCATTTGGCCTGCGCCTTCAAATTTCGGAGTCACCTAGTGCAG,12700 fluorescence intensity (a.u.)
27,AGATTGGGTTTGGGTGGTGTGAGGATTGATTTGTTTTTTTCGGAGTCACCTAGTGCAG,17800 fluorescence intensity (a.u.)

row,Sequence,binding signal
1,CCGTTGACTTTTTAGTACGTGTTTGACCATTCGTCTTATTCGGAGTCACCTAGTGCAG,32300 ± 947 fluorescence intensity (a.u.)
2,CCGCCGGACTCTCAAAATCCCAAGTCTCAACTCGATCAGCCGGAGTCACCTAGTGCAG,8170 fluorescence intensity (a.u.)
3,GCCACGAGTTCCACGGCCGCGGCGTCGTCGTCGTCGTCGTCGGAGTCACCTAGTGCAG,8090 fluorescence intensity (a.u.)
4,CCAATATCACGTTGTCCTAGCTCTGCCAACGACTTCATCTCGGAGTCACCTAGTGCAG,8320 fluorescence intensity (a.u.)
5,ATTTGTCATTTTTTCTATGTGTATATGTTGTATTTTGAGCCGGAGTCACCTAGTGCAG,8430 fluorescence intensity (a.u.)
6,TGGGTGGTGTTGGTTTTGCATGGTAGACGCGGGGTCCGATCGGAGTCACCTAGTGCAG,18400 fluorescence intensity (a.u.)
7,TTAACTTTTTAGTACGTGTTTGACCATTCGTATTATTCAACGGAGTCACCTAGTGCAG,9020 fluorescence intensity (a.u.)
8,ATCGACCTCCATTTTAACGTACGACTCCCTAAGAGACCCGCGGAGTCACCTAGTGCAG,9660 fluorescence intensity (a.u.)
9,AGCTATTTTACATGTTATTTTTTCATTGTTATCGTACTAACGGAGTCACCTAGTGCAG,10500 fluorescence intensity (a.u.)
10,CGGAGGGGTTGGGCTTGCGGGCGGCGTGTACCTTGTGCACCGGAGTCACCTAGTGCAG,9410 fluorescence intensity (a.u.)
11,AGCCTACCAGCTGCACCGCAAATGCCGTGTACTGCTTTCTCGGAGTCACCTAGTGCAG,8340 fluorescence intensity (a.u.)
12,AGACGGAGGAGGACAAGGACATAGGGGAGGAGGGGCGAGGCGGAGTCACCTAGTGCAG,9530 fluorescence intensity (a.u.)
13,GGGGATTTTTGTACGCTCACGGCATTTTTTTTGTCAGCGACGGAGTCACCTAGTGCAG,17500 fluorescence intensity (a.u.)
14,GATTCATACAATTGTATGGTGTTAACATGGCGATTTTTTGCGGAGTCACCTAGTGCAG,9120 fluorescence intensity (a.u.)
15,GCGAGTGAGGAGGGGCGGCGCGCGGTGGCCGGCGGGTGAGCGGAGTCACCTAGTGCAG,8070 fluorescence intensity (a.u.)
16,CCTTGTCTGTACTCTCTCTACTTTCCACCTCTATCCGCCTCGGAGTCACCTAGTGCAG,9420 fluorescence intensity (a.u.)
17,TTGTACACTTATGATTTCCTATTTTTGCATATGATTTTGTCGGAGTCACCTAGTGCAG,8050 fluorescence intensity (a.u.)
18,ACTCCACTTAGGCTGCATTCGTTCTAGATACATTGAGTTACGGAGTCACCTAGTGCAG,9970 fluorescence intensity (a.u.)
19,AATCGTTTTCTTTCTTGTCTTCAAACTTATTTTCCCGTTTCGGAGTCACCTAGTGCAG,9600 fluorescence intensity (a.u.)
20,TTACAAGACTTAATTTCAAGGTCCGTCGATTGTCTCTCCACGGAGTCACCTAGTGCAG,8830 fluorescence intensity (a.u.)
21,GTGGATTTTTTTTTTCTTTTCTTTTTTCGTTGTTATTTGTCGGAGTCACCTAGTGCAG,10600 fluorescence intensity (a.u.)
22,ACTTCCGATGCGTAATAAGGCTTTAGTCCCACAACTGACGCGGAGTCACCTAGTGCAG,8630 fluorescence intensity (a.u.)
23,GGCCTCACTATCGTCGACTCCTCCACTCCGGGGACTGCCGCGGAGTCACCTAGTGCAG,10000 fluorescence intensity (a.u.)
24,CCCGTGTCTTGTGTGTTTCCATTCTCGCGAACCTTCCACACGGAGTCACCTAGTGCAG,9910 ± 264 fluorescence intensity (a.u.)
25,GCTGGGTTTGTGGGTTTTCTCATAAGTTTAATCTCTATATCGGAGTCACCTAGTGCAG,17400 fluorescence intensity (a.u.)
26,TATTTAACACCGTTGACTTTTTAGCACATGTTTGACCGTTCGGAGTCACCTAGTGCAG,38200 fluorescence intensity (a.u.)
27,TTTTGTCATTGTCAAATTTTGATAAGTTTGTCAAAATTTTCGGAGTCACCTAGTGCAG,9080 fluorescence intensity (a.u.)

# From article PMC7819943, “Rice protein-binding microarrays: a tool to detect cis-acting elements near promoter regions in rice”
